In PubChem BioAssay (Tox21):
“And” between values parts separate entries of the source, which are not always exact repeats. Equal values may be shown once. Inconclusive results are not listed. The source made the active and inactive calls. The call rests on the fitted dose curve; in most records, active means well fitted cell-killing curve with a large enough effect in the repeat runs; inconclusive means weak or mixed curves; inactive means flat fitted curve, though single readings scatter.

assay: qHTS assay to identify small molecule antagonists of the estrogen related receptor (ERR) signaling pathway from Tox21 library - cell viability counter screen (AID 1224834); conditions: ERR reporter cells viability, CellTiter-Fluor, 17.5 h; series mostly up to 92.4 µM; viability change, negative = cytotoxic: at the top concentration; further: nearly all actives have a fitted effect of over 30% in size
Summary of the method: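 Viability readout (CellTiter-Fluor fluorescence, 30 min at 37 C) multiplexed with the ERR assay; cells treated 17.5 h at 37 C with compounds delivered in DMSO.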
On the % scale 0 is the no-effect control and ±100 the full control effect; potency means the concentration at half of the fitted maximal effect.

| Compound | viability change, negative = cytotoxic | Potency |
| --- | --- | --- |
| CN1C(=O)CN=C(c2ccccc2)c2cc([N+](=O)[O-])ccc21 | -4.1% [at 42.5 µM] (inactive) | – |
| C1CCNCC1 | -0.136% (inactive) | – |
| O=C(O)CCCOc1ccc(Cl)cc1Cl | – | inactive |
| COc1ccc2c(c1OC)C(=O)O[C@H]2[C@@H]1c2cc3c(cc2CCN1C)OCO3 | – | 6.68 µM (active) |
| CNC(=O)Oc1cccc(N=CN(C)C)c1 | -3.59% (inactive) | – |
| OCCCl | 4.5% (inactive) | – |
| O=[N+]([O-])/C=C/c1ccccc1 | – | 19.6 µM (active) |
| O=S(=O)(c1ccccc1)c1ccccc1 | 3.42% (inactive) | – |
| Clc1ccc2ccccc2c1 | 2.3% (inactive) | – |
| O=C(NC(=O)c1cc(F)c(F)cc1Cl)Nc1cc(F)ccc1N1CCC(C(=O)O)CC1 | -5.25% [at 42.5 µM] (inactive) | – |
| Clc1ccccc1 | 4.45% (inactive) | – |
| O=C(O)COc1cc(Cl)c(Cl)cc1Cl | – | inactive |
| SCc1ccccc1 | 6.63% (inactive) | – |
| CC(C)[C@@H](C(=O)O[C@@H](C#N)c1cccc(Oc2ccccc2)c1)c1ccc(Cl)cc1 | – | inactive |
| O=C(O)C(O)C(O)C(=O)O (centres undefined) | 0.73% (inactive) | – |
| O=C(O)c1ccc(=O)[nH]c1 | -3.75% [at 42.5 µM] (inactive) | – |
| Cc1cnc(C2=NC(C)(C(C)C)C(=O)N2)c(C(=O)O)c1 (centres undefined) | 2.94% (inactive) | – |
| CCC[N+](CCC)(CCC)CCC | -3.59% (inactive) | – |
| CCCCCCCCn1sccc1=O | – | 27.4 µM (active) and 16.1 µM (active) |
| Cc1nc2ccccc2c(=O)n1-c1ccccc1Cl | – | 21.2 µM (active) |

| Compound | viability change, negative = cytotoxic | Potency |
| --- | --- | --- |
| C[N+]1(CCC(C(N)=O)(c2ccccc2)c2ccccc2)CCCCC1 | 0.302% [at 42.5 µM] (inactive) | – |
| CCCCC(CC)COC(=O)c1c(Br)c(Br)c(Br)c(Br)c1C(=O)OCC(CC)CCCC (centres undefined) | 5.58% [at 42.5 µM] (inactive) | – |
| CC(C)C1(C)N=C(c2ncccc2C(=O)O)NC1=O (centres undefined) | 3.99% (inactive) | – |
| O=S(=O)(Cl)Cl | 5.7% (inactive) | – |
| Cc1ccccc1 | 2.07% (inactive) | – |
| CCCC1CCCCN1 (centres undefined) | 0.259% [at 42.5 µM] (inactive) | – |
| CC1(C)[C@H](C(=O)O[C@H](C#N)c2cccc(Oc3ccccc3)c2)[C@@H]1C=C(Br)Br | – | inactive |
| CCCC[P+](CC)(CCCC)CCCC (tested in a mixture with another compound) | -2.56% (inactive) | – |
| C[Si](Cn1cncn1)(c1ccc(F)cc1)c1ccc(F)cc1 | – | 63.1 µM (active) and 48.6 µM (active) |
| O=C(O)C(F)(F)C(F)(F)C(F)(F)C(F)(F)C(F)(F)C(F)(F)C(F)(F)C(F)(F)F | 1.16% (inactive) | – |
| CCOP(=O)(O)C(N)=O | -3.31% (inactive) | – |
| C[C@]12C=CC3=C4CCC(=O)C=C4CC[C@H]3[C@@H]1CC[C@@H]2O | -6.47% (inactive) | – |
| CC(C)(C)NCC(O)c1ccccc1Cl (centres undefined) | 10% [at 42.5 µM] (inactive) | – |
| C=CCc1ccccc1O | -1.26% (inactive) | – |
| O=C(NCNC(=O)NC1C(=O)NC(=O)N1CO)NC1C(=O)NC(=O)N1CO (centres undefined) | 3.41% (inactive) | – |
| Cc1ncc(C[n+]2csc(CCO)c2C)c(N)n1 | 4.15% (inactive) | – |
| COP(=O)(OC)OC(Br)C(Cl)(Cl)Br (centres undefined) | -9.49% (inactive) | – |
| C=C(C)C(=O)OCCCCOC(=O)C(=C)C | 1.13% (inactive) | – |
| C=CCc1ccc(OC(=O)Cc2ccccc2)c(OC)c1 | -0.194% (inactive) | – |
